Measurements reported in ChEMBL document CHEMBL3988442, “University of Dundee, Small-Polar-MMV Screening Library” (2021).
About 13,000 (27%) of roughly 48,000 compounds showed an effect of 50% or more. This is one part of the list.

Tested on: Wolbachia pipientis
Test: Anti-Wolbachia Cell-Based Screen
Type: functional
Design: scale not given: in the data most compounds retested in dose-response had high values
Conditions: 5 µM

| SMILES | Percent Effect |
| --- | --- |
| Cc1cc(CNC(=O)NC(C)c2ccncc2)no1 (stereo not given) | -0.1893% |
| CCCc1nnc(NC2CCN(C3CCOCC3)CC2)o1 | -6.121% |
| Cc1cnc(N2C[C@@H]3[C@@H](C2)OCC(=O)N3CCN(C)C)nc1.O=C(O)C(F)(F)F | -6.584% |
| O=C(C1CCCCN1Cc1nc(-c2ccco2)no1)N1CCCC1 (stereo not given) | -6.382% |
| OCCn1ncc2c1CN(CC1CCOc3ccccc3C1)C2 (stereo not given) | 4.778% |
| CSC(C)CCN1CCCn2nc(CNC(=O)C3CCC3)cc2C1 (stereo not given) | -26.67% |
| O=C(CCc1ccco1)Nc1cccc(S(=O)(=O)C(F)F)c1 | 1.803% |
| COCCN1CCC(c2nc3ccc(N4CCCC4)cn3n2)CC1.O=C(O)C(F)(F)F | -8.298% |
| CCN1CCOC(CNCc2ccccn2)C1 (stereo not given) | 1.335% |
| O=C1CCCN1Cc1ncn2c1CN(C(=O)Cc1cccs1)CCC2 | 106.6% |
| N#Cc1ccc(NCC(=O)Nc2ccn(Cc3cccnc3)n2)cc1 | 0.1964% |
| Cc1n[nH]/c(=N\C(=O)c2c3c(nc4onc(C)c24)CCC3)s1 | 84.01% |
| COc1cc(N2CC[C@@H]3O[C@H](C(=O)N(C)C)C[C@@H]32)ncn1.O=C(O)C(F)(F)F | 99.56% |
| O=C(O)C(F)(F)F.O=C([C@H]1CCCO1)N1CCN(CCn2cccn2)c2ncccc2C1 | 108.8% |
| O=C(c1ccccc1C(F)(F)F)N1CC[C@@H](N2CCC(O)CC2)[C@H](O)C1 | -4.117% |
| CC(O)(CCc1ccccc1)CNC(=O)c1ccc(F)cc1 (stereo not given) | -3.449% |
| Cc1ccc(C(=O)N2CCC3(CC2)NC(=O)CC3c2ccccc2)cn1.O=C(O)C(F)(F)F (stereo not given) | 15.96% |
| Cc1nc(C)n(CC2CCCN(Cc3ccccc3C#N)C2)n1 (stereo not given) | 99.33% |
| Clc1ccc2cccnc2c1CN1CCCC1Cn1cncn1 (stereo not given) | -9.545% |
| Cc1ccccc1CC1(CO)CCCN(c2ncnc3sccc23)C1 (stereo not given) | 23.07% |
| Cc1cc(CN(C)C(=O)NCc2ccnc(N(C)C)c2)no1 | -11.21% |
| O=C(O)C(F)(F)F.O=C(c1ccc(F)cc1)N1CC[C@H]2[C@H]1CCN2CC1CCOCC1 | -29.44% |

| SMILES | Percent Effect |
| --- | --- |
| COC(=O)CNC(=O)C1(N(C)Cc2ccccc2)Cc2ccccc2C1 | -5.057% |
| Cc1cnn(CC2CCCN2C(=O)CCc2nc3ccccc3[nH]2)c1 (stereo not given) | 1.047% |
| COc1cccc(N2CCN(Cc3ccc4[nH]ccc4c3)CC2=O)c1 | 81.94% |
| CN(C)C(=O)N1CCC2(CC1)CN(CC1CC1)CC21CCNC1=O.O=C(O)C(F)(F)F (stereo not given) | -46.87% |
| COc1cccc(OCC(=O)NS(=O)(=O)c2ccc(C)s2)c1 | 7.75% |
| CC(c1cccc(-c2nccn2CCc2ccccn2)c1)N(C)C (stereo not given) | 15.78% |
| O=C1C[C@H]2CC[C@@H](CN1)N2C(=O)CCc1ccsc1 | 104.7% |
| CN(C)S(=O)(=O)c1ccc(-c2nc(C#N)c(NC3CC3)o2)o1 | 107.9% |
| Cn1ccnc1CCNS(=O)(=O)Cc1cccc(C#N)c1 | 3.021% |
| CN(C)C[C@@H]1C[C@@H]2CN(Cc3nccn3C)CC[C@@H]2N1CC1CC1 | 107.7% |
| c1ccc(-c2nc(CCNc3nnc(C4CCC4)o3)no2)cc1 | -25.81% |
| NC(=O)CCCNC(=O)COc1ccccc1C(F)(F)F | 8.512% |
| CCNC(=O)N1CC[C@H]2CC(=O)N(C3CCCCC3)CC[C@H]2C1 | 0.2272% |
| Cc1cnn(CC2CCCCN2C(=O)Cc2csc(C)n2)c1 (stereo not given) | 1.923% |
| O=S(=O)(c1cccnc1)N1CCCC1COc1ccccc1 (stereo not given) | -14.29% |
| Cc1ccc2cc(C(=O)N3CCCN(C)CC3)ccc2n1 | 16.24% |
| CCc1nc(C(=O)N2CCN(CCc3ccc(OC)cc3)CC2)c[nH]1 | -9.12% |
| Oc1ccc(-c2c(-c3ccccc3)ncn2C[C@H]2CCCN2)cc1 | -6.352% |
| CCOc1ncccc1CNc1cc(COC)ncn1 | -5.284% |
| CCc1ccccc1OC1CN(C(=O)c2ccnc(OC)c2)C1 | -7.047% |
| O=C(CCNC(=O)C1CCCC1)NCc1cccnc1-n1cncn1 | -1.584% |
| COc1ccc(CNC(=O)N2CCCC(Nc3ccccc3)C2)cn1 (stereo not given) | -13.37% |

| SMILES | Percent Effect |
| --- | --- |
| CC(C)(C)NC(=O)NC(=O)COc1nc(C(C)(C)C)no1 | -2.31% |
| CCN(C)c1ncnc2c1CCN(C(=O)c1cnccn1)CC2.O=C(O)C(F)(F)F | 3.18% |
| CCCn1cc(C(=O)N2CCOC(c3nc(-c4cccs4)no3)C2)cn1 (stereo not given) | 93.77% |
| CC(C)OCCCNC(=O)[C@@]12CNC[C@@H]1CN(S(C)(=O)=O)C2 | 4.002% |
| CN1CCCN(C(=O)NCCOc2ccc3c(c2)OCO3)CC1 | 115.1% |
| O=C1N[C@@H]2CCN(C(=O)c3ccccc3)[C@@H]2C(=O)N1Cc1ccccc1 | -7.073% |
| CCC(CNC(=O)NCc1cc[nH]n1)N1CCCC1 (stereo not given) | 2.082% |
| Cc1nnn2c1COCC(CNCc1nccs1)C2.O=C(O)C(F)(F)F (stereo not given) | -0.1911% |
| C[S+]([O-])c1nncn1CC(=O)c1cccc(Br)c1 (stereo not given) | -3.709% |
| CC(=O)N1C[C@H](NS(=O)(=O)N2CCOCC2)[C@@H](c2ccc(C)o2)C1 | -11.37% |
| N#Cc1cn(C2CC2)c(=O)n(CC(O)c2ccc(OC(F)F)cc2)c1=O (stereo not given) | -10.28% |
| CCCn1c(C)c(CC(=O)N(C)CCOC)c2c1CC(C)(C)CC2=O | -2.271% |
| Cc1n[nH]c(C)c1Sc1ccccc1NC(=O)CN1CCCC1 | 2.491% |
| Cc1nc(CN2CCCC(CCc3ccc(F)c(F)c3)C2)c[nH]1 (stereo not given) | -4.452% |
| O=S(=O)(c1ccccc1F)N1CCCCC1c1cc[nH]n1 (stereo not given) | 126.5% |
| Cc1noc(C)c1CN(Cc1cccs1)C1CCS(=O)(=O)C1 (stereo not given) | 104.9% |
| O=C(NC1CC1)N1CCc2ccc(=O)n(CC3CC3)c2CC1 | 7.486% |
| CC1=N[C@@]2(CC[C@@H]3CN(Cc4cccc(Cl)c4)C[C@@H]32)C(=O)N1CC1CC1.O=C(O)C(F)(F)F | 106.8% |
| O=C(NCc1ccccc1)C1CN(c2ccccn2)CCO1 (stereo not given) | 195.5% |
| Cc1cccc(C(C)(C)NC(=O)CCS(C)(=O)=O)c1 | 2.509% |
| CC(C)c1cc(N2CCC(CCC(=O)NC3CC3)CC2)n2nccc2n1 | 7.052% |
